Source: PubChem (National Center for Advancing Translational Sciences (NCATS))
ATXN2 expr inh: reduces ATXN2 reporter expression in HEK-293 cells. HEK-293 ATXN2-luciferase reporter, luminescence, 24 h. hit rate 0.72% among 360,000. Potency, µM (series often up to 57 µM), without a hit: top-dose activity change, negative = inhibition, usual class: inhibitors; further: on the % scale 0 is the no-effect control and ±100 the full control effect; nearly all actives have a fitted effect of over 55% in size
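qHTS (up to 57 uM final) was run with 24 h compound exposure of reporter cells at 37 °C. Each well was multiplexed: SteadyGlo luminescence measured ATXN2-luciferase expression after a fluorogenic Gly-Phe-AFC viability readout (25 uM final).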
TGFb inhibitor: inhibitors of TGF-b signaling; HepG2 CAGA-GFP TGF-b/SMAD3 reporter, GFP fluorescence, 18 h; TGF-beta stimulated, 500 pg/mL final; Potency, µM (series often up to 46.1 µM), without a hit: top-dose activity, negative = inhibition, most hits filed as inhibitors; hit rate 1.2% among 410,000; further: on the % scale 0 is the no-effect control and ±100 the full control effect; nearly all actives have a fitted effect of over 65% in size
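GFP signal (ex488/em500-530) from TGF-beta-stimulated HEPG2 CAGA-GFP cells, 500 pg/mL final, 18 h at 37 degrees C in DMEM plus 1% FBS, normalized to unstimulated and DMSO-stimulated controls.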
TDP1 cell CPT: growth inhibition of DT40 Tdp1-/-;hTDP1 cells with camptothecin (screen for TDP1 inhibitors); chicken DT40 Tdp1-/-;hTDP1 cells + 20 nM CPT, ATP luminescence, 48 h; Potency, µM (top dose mostly 46.2 µM), inactives show at the top dose activity change, negative = growth inhibition, most hits filed as inhibitors; hit rate 12% among 420,000; AID 686979; further: on the % scale 0 is the no-effect control and ±100 the full control effect; nearly all actives have a fitted effect of over 55% in size
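Chicken DT40 Tdp1-/- cells stably complemented with human TDP1 were seeded at 400 cells/well in medium containing 20 nM camptothecin, exposed to pin-transferred compounds, and grown at 37 °C for at least 48 hr. Viability was read as ATP luminescence.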
ATXN viability: viability counter-screen for ATXN expression inhibitors | S2 cells (HEK-293 line with an ATXN2-luciferase reporter) viability, CellTiter-Fluor protease fluorescence, 24 h | hit rate 0.49% among 400,000 | AID 651635 | Potency, µM (highest dose often 56.7 µM), usual class: cytotoxic; further: nearly all actives have a fitted effect of over 40% in size
TDP1 cell noCPT: qHTS for Inhibitors of human tyrosyl-DNA phosphodiesterase 1 (TDP1): qHTS in cells in absence of CPT | DT40 Tdp1-/- hTDP1 cells, no CPT, ATP luminescence, 48 h | Potency, µM (titrated, usually from 46.2 µM), for inactives: top-dose activity change, negative = growth inhibition, most hits filed as inhibitors | hit rate 15% among 420,000 | AID 686978, 2013; further: on the % scale 0 is the no-effect control and ±100 the full control effect; nearly all actives have a fitted effect of over 55% in size
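Growth kinetics read by CellTiter-Glo luminescence after ≥48 hr at 37 °C. Cells: DT40 Tdp1-/- stably carrying human TDP1, 400 per well, compound exposure in the absence of CPT (DMSO vehicle).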
HepG2 viability: HepG2 cytotoxicity, counter-screen for TGF-b inhibitors | HepG2 CAGA-GFP viability, ATP luminescence, 18 h | Potency, µM (series often up to 46.1 µM), for inactives: top-dose activity change, negative = cytotoxicity, actives largely listed as cytotoxic | hit rate 0.76% among 410,000 | AID 588856
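HepG2 CAGA-GFP cells (1000/well, DMEM with 1% FBS) received compound, then TGF-beta at 500 pg/mL final, and were incubated 18 hours at 37 degrees C. Viability was read by CellTiter-Glo luminescence. Media-only wells were set as complete cell-killing and DMSO as no toxicity.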
Active calls of the source: *; i = inactive; ? = inconclusive; . = not tested or not shown. The list is not random: actives were taken first. Their share in the collection is about 17%. The call rests on the fitted dose curve; in most records, active means well fitted curve in the direction sought with a large enough effect; inconclusive means small, poorly fitted or top-dose-only effect, or another doubt; inactive means no such curve, though single readings can be large; an effect the other way counts as inactive or inconclusive. Potency means the concentration at half of the fitted maximal effect.

SMILES	ATXN2 expr inh	TGFb inhibitor	TDP1 cell CPT	ATXN viability	TDP1 cell noCPT	HepG2 viability
CCn1c(CCNC(=O)c2ccc(C)cc2)nnc1SCc1ccc(Cl)c(Cl)c1	-1.8%	?	20.6µM*	i	23.1µM*	0.7%
CC(C)(C)N1C(=O)c2ccccc2NC(=O)N1Cc1ccccc1	-0.9%	-13.3%	1.6%	?	-8.6%	3.9%
Clc1cccc(/C=N/Nc2nc(Cl)nc3ccccc23)c1	91.4%	0.0%	23.1µM*	i	?	-55.4%
Cc1ccc(Nc2nc(N)nc(-c3oc4ccccc4c3C)n2)cc1	.	?	0.206µM*	i	0.058µM*	3.1%
O=C(N/N=C/c1ccccn1)c1cccc(S(=O)(=O)Nc2ccccc2Cl)c1	-36.3%	-12.3%	16.4µM*	i	16.4µM*	-24.6%
CC(C)CNC(=O)c1cccc(NC(=O)COc2cccc([N+](=O)[O-])c2)c1	-32.4%	-2.9%	?	i	?	-20.0%
COc1cc(N2CCCC2)c(OC)cc1C=O	.	-22.9%	?	i	?	-33.6%
Cc1ccc2c(COC(=O)c3ccc(NC(=O)CC#N)cc3)cc(=O)oc2c1C	-4.2%	6.0%	10.5%	i	1.1%	-14.7%
O=C(Nc1ccccc1)Nc1ccc(-c2ccc(C(=O)[C@H]3CCC[C@H]3C(=O)O)cc2)cc1	25.8%	.	.	.	.	.
Cc1ccc(CN2CCSc3ccc(C(=O)NCc4cccnc4)cc32)cc1	-11.1%	?	23.1µM*	i	?	-13.9%
O=Cc1c(Cl)nc2ccccn2c1=O	18.1%	?	18.4µM*	i	16.4µM*	0.562µM*
COc1cccc(OCC(=O)Nc2nnc3n2CCS3)c1	8.2%	20.3%	-19.3%	i	-0.5%	-1.2%
Cc1ncc(C[n+]2csc(CCOC(=O)C34CC5CC(CC(C5)C3)C4)c2C)c(N)n1	?	3.5%	?	?	?	5.9%
CCCn1c(SCC(=O)N2CCN(c3ccc(OC)cc3)CC2)nc2c1c(=O)n(C)c(=O)n2C	-7.9%	?	18.4µM*	i	16.4µM*	-20.8%
CCCN(CCC)C(=O)c1cc2c(=O)n3cccc(C)c3nc2n1C	.	-20.5%	16.4µM*	.	23.1µM*	-25.2%
Cc1csc2nc(-c3cccc(NC(=O)c4ccccc4Cl)c3)cn12	-7.8%	-8.3%	18.4µM*	i	18.4µM*	-26.5%
CC1=NN(c2ccccc2)C(=O)C1N=Nc1cccc(O)c1 (stereo unspecified)	57.0%	?	16.4µM*	i	16.4µM*	-88.2%
Cc1cccc(N(CC(=O)NCCc2ccccc2)S(=O)(=O)c2ccccc2)c1C	?	?	16.4µM*	?	18.4µM*	-0.4%
O=C(CSc1nc2ccc(NC(=O)CSc3nnnn3-c3ccccc3)cc2s1)Nc1ccccc1	?	?	16.4µM*	?	?	-63.8%
CC(C)(C)NC(=O)CCN(/N=C/c1ccncc1)C1=NS(=O)(=O)c2ccccc21	-17.8%	13.8%	-8.1%	i	-10.0%	0.0%
CN(C)S(=O)(=O)c1ccc(NC(=O)c2ccc([N+](=O)[O-])cc2)cc1	.	-8.4%	-0.2%	i	?	0.6%
COc1ccc(CCN=C(N)NS(=O)(=O)c2ccc(F)cc2)cc1OC	-8.2%	5.3%	?	i	?	-4.7%
CCc1ccc2[nH]c(=O)c(-c3ccccc3)c(O)c2c1	6.3%	0.2%	18.3%	i	3.0%	1.1%
CCOC(=O)c1sc(NC(=O)c2ccccc2OC)nc1C	32.1%	4.0%	8.2µM*	i	?	-39.2%
COc1cc(NCc2ccccc2O)c2ncccc2c1	-9.9%	6.4%	-6.4%	i	?	-5.4%
SMILES	ATXN2 expr inh	TGFb inhibitor	TDP1 cell CPT	ATXN viability	TDP1 cell noCPT	HepG2 viability
O=C(C1CCCCC1)N1CCC2CC1c1cc(-c3ccc4c(c3)OCO4)ccc12 (stereo unspecified)	0.0%	?	18.4µM*	i	18.4µM*	-17.1%
COC(=O)c1ccc(NC(=O)CN(Cc2ccccc2)S(=O)(=O)c2ccc(C)cc2)cc1	-31.0%	-25.1%	?	?	?	-30.7%
CC(=O)c1c(COC(=O)c2ccccc2Cl)nc2ccccc2[n+]1[O-]	.	-2.5%	-1.8%	i	-19.2%	0.0%
CC1=C(C(=O)Nc2cc(Cl)ccc2C)C(c2ccccc2F)n2ncnc2N1 (stereo unspecified)	-11.6%	-2.5%	-18.3%	i	-12.8%	-19.5%
Fc1ccc(CNC(=S)Nc2cccc(C(F)(F)F)c2)cc1	-21.4%	?	?	i	18.4µM*	-29.9%
CCSc1ccc(-c2cc(NC=O)c3ncc(-c4cccc(C(=O)NCCN(C)C)c4)n3c2)cc1	?	?	4.61µM*	i	3.26µM*	-91.2%
CS(=O)(=O)Nc1cccc(-c2cc(NC=O)c3ncc(-c4ccc(F)c(Cl)c4)n3c2)c1	?	?	9.2µM*	?	14.6µM*	1.1%
O=C(Cc1cccc(C(F)(F)F)c1)Nc1cccc(S(=O)(=O)N2CCCC2)c1	-3.9%	?	16.4µM*	i	?	17.6%
CC(NCCC1(C(C)C)CCOC(C)(C)C1)c1cccs1 (stereo unspecified)	.	-0.5%	-20.3%	i	?	-5.4%
